From PubChem BioAssay AID720700 (The Scripps Research Institute Molecular Screening Center, 2013)
In all, about 370,000 compounds went through this assay and about 3,100 (0.84%) were called active. What follows is part of a selection rich in actives, with near analogues and random picks from the rest. Values without a mark were called inactive. Rule as the data show it: active = inhibition above about 9.5%; inactive = the rest.

These molecules were tested against 1-phosphatidylinositol 4,5-bisphosphate phosphodiesterase gamma-1 (Homo sapiens) (UniProt P19174) (assay: PLC-gamma1 enzyme inhibitors, primary screen, biochemical, fluorescence, purified enzyme (AID 720700)). Details: purified PLC-gamma1, fluorogenic substrate, at 12.2 µM, stronger effect = higher value.
Sequence of 1-phosphatidylinositol 4,5-bisphosphate phosphodiesterase gamma-1 (Homo sapiens) (P19174 whole entry, looked up): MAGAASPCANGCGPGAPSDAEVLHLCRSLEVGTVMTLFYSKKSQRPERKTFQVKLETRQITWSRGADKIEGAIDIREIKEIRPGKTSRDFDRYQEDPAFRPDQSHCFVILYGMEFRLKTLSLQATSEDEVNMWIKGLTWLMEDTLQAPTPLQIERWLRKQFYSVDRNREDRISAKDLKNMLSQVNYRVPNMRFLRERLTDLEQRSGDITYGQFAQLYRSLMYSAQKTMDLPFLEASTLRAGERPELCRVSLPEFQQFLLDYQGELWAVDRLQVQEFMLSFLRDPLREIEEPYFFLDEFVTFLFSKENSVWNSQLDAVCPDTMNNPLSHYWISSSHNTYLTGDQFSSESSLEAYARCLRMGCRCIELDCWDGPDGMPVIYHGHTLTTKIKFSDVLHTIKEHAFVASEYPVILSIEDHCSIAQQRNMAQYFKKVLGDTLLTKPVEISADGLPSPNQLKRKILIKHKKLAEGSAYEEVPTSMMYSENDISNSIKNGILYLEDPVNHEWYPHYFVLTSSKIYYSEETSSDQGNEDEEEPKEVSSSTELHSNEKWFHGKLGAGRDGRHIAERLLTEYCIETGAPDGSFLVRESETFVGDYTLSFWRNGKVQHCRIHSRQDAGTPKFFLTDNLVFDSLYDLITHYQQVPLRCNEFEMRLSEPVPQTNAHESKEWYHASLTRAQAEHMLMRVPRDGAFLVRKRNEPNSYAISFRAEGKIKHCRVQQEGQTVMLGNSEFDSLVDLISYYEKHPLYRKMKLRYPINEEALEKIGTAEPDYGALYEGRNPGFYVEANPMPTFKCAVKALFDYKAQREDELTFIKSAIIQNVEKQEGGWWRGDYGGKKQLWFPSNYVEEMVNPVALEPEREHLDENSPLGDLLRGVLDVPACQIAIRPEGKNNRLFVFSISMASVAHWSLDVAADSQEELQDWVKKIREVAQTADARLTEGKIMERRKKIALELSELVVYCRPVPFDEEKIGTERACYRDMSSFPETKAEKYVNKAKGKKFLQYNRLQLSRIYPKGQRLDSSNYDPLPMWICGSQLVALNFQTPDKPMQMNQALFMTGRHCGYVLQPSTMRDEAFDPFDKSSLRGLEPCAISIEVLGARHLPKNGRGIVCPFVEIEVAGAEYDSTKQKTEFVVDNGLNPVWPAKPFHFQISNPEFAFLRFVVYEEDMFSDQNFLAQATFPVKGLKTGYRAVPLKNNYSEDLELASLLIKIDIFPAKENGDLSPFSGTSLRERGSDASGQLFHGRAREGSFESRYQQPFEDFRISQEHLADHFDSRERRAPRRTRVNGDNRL
Work on CCOC(=O)Nc1ccc(S(=O)(=O)N(C)C(C)C)cc1 yielded an inhibition of 0.75%. In the case of C=C1C(C(C)C)N(C)C2=NC(c3ccccc3)CC(=O)N12 (stereo unspecified), the inhibition is reported as -2.56%. For COC(=O)Cc1ccc(NC(=S)NCc2ccco2)cc1, the inhibition was 2.1%. CC(C)(C)c1ccc(CSc2nnc(-c3cccs3)o2)cc1 showed an inhibition of 0.5%. C=CCN1C(=O)[C@@H](CC(=O)N2CCN(C(=O)OCC)CC2)[C@]2(C(=O)OCC)CCCCC/C=C/12 gave an inhibition of -1.67%. O=C(NC1CCCC1)C1CSCCS(=O)(=O)N1Cc1ccccc1 (stereo unspecified) showed an inhibition of -0.17%. With CN(C)S(=O)(=O)c1cccc(C(=O)OCC(=O)N2CCCC2=O)c1 the inhibition was 1.6%. CS(=O)(=O)c1ccc(Cl)c(NC(=O)COC(=O)c2cccc(S(=O)(=O)N3CCCC3)c2)c1 gave an inhibition of 1.69%. In the case of CC(NCc1ccco1)C(=O)N1CCCCC1 (stereo unspecified), the inhibition is reported as -2.37%. For O=C(Nc1ccc(C(F)(F)F)cc1)c1cccc(-n2cnnn2)c1, the inhibition was -2.72%. With O=c1c([N+](=O)[O-])cccn1Cc1ccc(F)cc1Cl the inhibition was 3.37%. CC(C)CNc1cccc2c1S(=O)(=O)N(Cc1cn(Cc3ccc(Cl)cc3)nn1)Cc1ccccc1O2 was tested, and the inhibition was -48.8%. With COc1ccc(C(C)=O)cc1COc1ccc(Cl)c(C)c1 the inhibition was 2.04%. In the case of Cc1cccc(NC(=O)C[C@H]2CC[C@H]3[C@@H](COc4ccc(NC(=O)Nc5ccccc5)cc4C(=O)N3C)O2)c1, the inhibition is reported as 3.76%. In the case of Cc1cc(NC(=O)CN2C(=O)NC(CCc3ccccc3)C2=O)no1 (stereo unspecified), the inhibition is reported as -2.53%. COC(=O)C[C@@H]1CC[C@H]2[C@@H](COc3ccc(NS(=O)(=O)CC(F)(F)F)cc3C(=O)N2C)O1 was tested, and the inhibition was 0.55%. For Cc1ccc(-n2ncc3c2CC(C)(C)CC3NC(=O)CCc2cnn(C)c2)cc1 (stereo unspecified), the inhibition was 13.8% (active). In the case of COc1ccc([C@H]2OC(=O)C[C@H]2C(=O)N2CCN(c3ccccc3F)CC2)cc1OC, the inhibition is reported as 0.67%. In the case of CCOc1ccc(N(CC(=O)Nc2c(C)n(C)n(-c3ccccc3)c2=O)S(=O)(=O)c2ccc(Cl)s2)cc1, the inhibition is reported as 1.1%. For CN1c2ccc(C=O)c3c(C=O)ccc(c23)N(C)C1(C)C, the inhibition was -156%. In the case of Cc1nc(COc2cccc(Cl)c2)sc1C(=O)/C=C/N(C)C, the inhibition is reported as -0.19%. For Cc1ccccc1NC(=O)COC(=O)c1ccc(Sc2ncn[nH]2)c([N+](=O)[O-])c1, the inhibition was -0.83%. For C=CC[C@@H](CC(=O)N[C@@H](CO)Cc1ccccc1)C(=O)N[C@H](COC(=O)[C@H](CC=C)CC(=O)OC(C)(C)C)Cc1ccccc1, the inhibition was 0.69%. For CC(=O)c1cc(-c2ccc3ccccc3c2)c(=O)n2c1CCC2, the inhibition was -43.4%. CCCC(C)c1nnc(NC(=O)C2CC(=O)N(c3ccc(OCC)cc3)C2)s1 (stereo unspecified) gave an inhibition of 4.32%. For O=C(COC(=O)Cc1ccccc1F)NCCc1ccccc1, the inhibition was -0.55%. In the case of CN(C(=O)c1ccc(NC(=O)Cc2cccc(NC(=O)C3CCN(C(=O)c4ccccc4)CC3)c2)cc1)C1CC1, the inhibition is reported as 10.7% (active). Work on Oc1oc(-c2ccccc2Br)nc1/C=N/c1ccccn1 yielded an inhibition of -17.6%. For CCCCc1nc2ccccc2c(NC(=O)CN2CCN(C)CC2)c1CCC, the inhibition was 31.4% (active). Molecule O=C1[C@H]2[C@@H](c3ccc(Cl)cc3)N3C(=O)N(c4cccc(F)c4)C(=O)[C@@]3(Cc3ccccc3)[C@H]2C(=O)N1C1CCCCC1 has an inhibition of -2.34%. CCOC(=O)[C@]12CCCCC/C=C\1N(Cc1ccc(OC)cc1)C(=O)[C@H]2CC(=O)NCc1ccc(C)o1 was tested, and the inhibition was 0.82%. For C#CCCN([C@H](C(=O)OC)C(C)C)S(=O)(=O)c1ccc(F)cc1Br, the inhibition was -1.82%. In the case of COc1ccc(C(C)=O)cc1COC(=O)Cn1cnc2ccccc2c1=O, the inhibition is reported as 5.51%. COc1ccc(N2CCN(CCNS(=O)(=O)c3ccc(C(C)(C)C)cc3)CC2)cc1 was tested, and the inhibition was -1.02%. With O=[N+]([O-])c1cc(C(F)(F)F)ccc1NN=C1CCCC1 the inhibition was 11.1% (active). With CCn1c(SCC(C)=O)nc2sc3c(c2c1=O)CCCC3 the inhibition was 10.1% (active). In the case of O=C(NC12CC3CC(CC(C3)C1)C2)N1CCCC(CO)C1 (stereo unspecified), the inhibition is reported as 11.5% (active). For O=C(O)c1ccc(Cn2c(=S)[nH]c3cc(Cl)ccc3c2=O)cc1, the inhibition was 11% (active). For CCN(CC)C(=O)CC[C@H]1CC[C@]2(CCCN(Cc3ccc(Cl)cc3)C2)O1, the inhibition was 3.26%. Cc1ccc(NC(=O)Nc2cc(C)nn2-c2ccccc2)cc1 gave an inhibition of -1.85%. For COc1cc(OC)nc(S(C)(=O)=O)n1, the inhibition was 16.5% (active). With CC(CCN1CCC(C(O)(c2ccccc2)c2ccccc2)CC1)Oc1ccc(Cl)cc1 (stereo unspecified) the inhibition was 3.75%. Nn1cnnc1N/N=C/c1cc([N+](=O)[O-])c(Cl)cc1Cl was tested, and the inhibition was 13.2% (active). CCn1c(SCC(=O)N/N=C/c2ccccc2OCC(=O)O)nnc1-c1ccc(C(C)(C)C)cc1 showed an inhibition of -0.82%. For CN(C)[C@H]1CCN(c2cccc3c2S(=O)(=O)N2CC[C@H](C2)O3)C1, the inhibition was 1.23%. C=CCN1C(=O)[C@@H](CC(=O)N2CCN(C(=O)c3ccco3)CC2)[C@]2(C(=O)OC)CCCCC=C12 gave an inhibition of -0.31%. For COC(=O)C1CN(Cc2ccc(F)cc2)CCS(=O)(=O)N1Cc1ccc(Cl)cc1 (stereo unspecified), the inhibition was -0.52%. In the case of Cc1ccc(C=O)c([B-](F)(F)F)c1, the inhibition is reported as 9.66% (active). For CCOC(=O)C1CCN(C(=O)C(C)(C)NC(=O)Nc2ccc(F)c(F)c2)CC1, the inhibition was 6.44%. CS(=O)(=O)Nc1cccc(C2=NN(C(=O)c3cccc(F)c3)C(c3cccs3)C2)c1 (stereo unspecified) gave an inhibition of -0.97%. Molecule COC(=O)[C@]12C[C@H](CC(=O)N3CCOCC3)C(=O)N(Cc3ccc(Cl)cc3Cl)C1=C[C@H](C(C)C)O[C@@H]2C1CC1 has an inhibition of -1.21%.
